Screening data deposited in PubChem by National Center for Advancing Translational Sciences (NCATS).
Tau filament bind = binds recombinant human tau filaments; recombinant tau filaments, thioflavin S fluorescence, 15 h; filaments grown with octadecylsulfate alongside compound; Potency, µM (highest dose often 57.1 µM), inactives show at the highest dose activity change, negative = inhibition; hit rate 2% among 71,000; AID 596;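 note: % is set by controls: 0 for no effect and ±100 for the full control effect; actives lower thioflavin S fluorescence by blocking filaments or displacing dye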
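ThS-based fibril read: tau 1 uM final, inducer ODS 30 uM final, 37 C for 15 h, ex 450/em 510 nm.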
ALOX15 inhib = blocks human 15-lipoxygenase activity; P16050; purified 15hLO-1, xylenol orange hydroperoxide absorbance; Potency, µM (highest dose often 57.1 µM), inactives show at the highest dose activity change, negative = inhibition, actives largely listed as inhibitors; hit rate 1.4% among 74,000; note: % is set by controls: 0 for no effect and ±100 for the full control effect; nearly all actives have a fitted effect of over 55% in size
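Inhibition is scored from a chromogenic endpoint. After 15 min enzyme-compound contact, arachidonic acid (50 uM final) reacts 6 min with 40 nM 15hLO-1 at room temperature, then Fe-XO reagent is added for 30 min and absorbance ratio recorded.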
Casp7 inh = blocks human caspase-7 allosterically or competitively; AID 889; P55210; Potency, µM (doses to about 57.5 µM), without a hit: top-dose activity change, negative = inhibition, usual class: inhibitors; hit rate 0.02% among 75,000; recombinant caspase-7, Ac-DEVD-AFC fluorescence rate; active = well fitted inhibition curve with a large enough effect in the main read-out, with a control signal flat, not every such curve was filed as active; inconclusive = small, poorly fitted or top-dose-only effect, or a change in a side signal; note: % of control where 0% means no effect
Target sequence (P55210 24-198 limits assumed): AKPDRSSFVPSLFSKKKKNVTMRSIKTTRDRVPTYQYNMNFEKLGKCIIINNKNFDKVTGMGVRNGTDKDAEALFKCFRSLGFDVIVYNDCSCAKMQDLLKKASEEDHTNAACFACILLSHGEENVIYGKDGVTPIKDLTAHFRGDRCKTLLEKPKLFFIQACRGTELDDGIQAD
Target sequence (P55210 207-303 limits assumed): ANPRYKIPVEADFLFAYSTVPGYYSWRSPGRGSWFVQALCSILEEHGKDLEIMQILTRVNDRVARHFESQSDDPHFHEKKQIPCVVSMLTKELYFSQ
Caspase-1 inhib = caspase-1 (human) inhibition, allosteric or competitive; P29466; Caspase-1 enzyme, Ac-WEHD-AFC fluorogenic rate; Potency, µM (series often up to 57.5 µM), without a hit: top-dose activity change, negative = inhibition, hits mostly inhibitors; hit rate 0.03% among 75,000; AID 900;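 note: plate controls were vehicle for no effect and no substrate for full effect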
Pol III holo inh = inhibitors of bacterial DNA polymerase III holoenzyme | AID 603 | Potency, µM (highest dose often 57.1 µM), inactives show at the highest dose activity change, negative = inhibition | reconstituted DNA polymerase III holoenzyme replication, biochemical | hit rate 0.25% among 71,000; note: % is set by controls: 0 for no effect and ±100 for the full control effect
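Reconstituted *E. coli* holoenzyme (0.35 nM Pol III, 1 nM beta, 154 nM SSB, 2 nM primase) was preincubated with compound for 15 min at RT. Synthesis on 1.4 nM ssM13Gori ran 35 min, then was stopped with PicoGreen/EDTA and read as dsDNA fluorescence.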
* = called active by the depositor; ? = inconclusive; . = not tested or not shown; ! = a repeat was not active; [ ] = another dose, or the depositor's remark. This is a sample that favours compounds with a hit; in the whole collection about 3.2% have one here. Unless noted, calls come from the whole dose curve; as a rule, active = well fitted curve in the direction sought with a large enough effect; inconclusive = small, poorly fitted or top-dose-only effect, or another doubt; inactive = no such curve, though single readings can be large; an effect the other way counts as inactive or inconclusive. Potency is the fitted concentration of half-maximal effect.

SMILES	Tau filament bind	ALOX15 inhib	Casp7 inh	Caspase-1 inhib	Pol III holo inh
CCOc1ccc(-n2c(-c3ccco3)n[nH]c2=S)cc1	-2%	32µM*	-1%	-3%	-2%
COC(=O)[C@@]1(Cc2ccccc2)[C@H]2c3cc(C(=O)N(C)C)n(Cc4ccccc4)c3C[C@H]2CN1C(=O)c1ccccc1	41%	.	-8%	-6%	-3%
CCOC(=O)Cc1csc(-n2sc3ccccc3c2=O)n1	-27%	0.2µM*	0%	-4%	-7%
CC1=CS/C(=C(/C#N)C(=O)N2CCCCC2)N1c1ccccc1	3%	0%	2%	-1%	3%
O=C(CSc1nnc(Cc2ccccc2)o1)NCc1ccco1	-7%	8%	1%	-1%	2%
COC(=O)CCC(C)C1CCC2C3C(O)C[C@@H]4CC(O)CC[C@@]4(C)C3CC(O)[C@]12C (stereo partly specified)	.	5%	-4%	-2%	.
Cc1cc(C)nc(Nc2ccc(N3CCOCC3)cc2)n1	?	-8%	0%	-1%	-1%
Cc1ccc(O)c(C(=O)CC(=O)c2cccc(F)c2)c1	2µM*	-17%[11.4 µM]	-4%	-2%	1%[11.4 µM]
CN1CCN(c2ccc(NC(=O)COc3ccccc3Cl)cc2)CC1	16µM*	-2%	1%	-4%	5%
Cc1ccc(CNc2ccc(N3CCOCC3)cc2)s1	-13%	16µM*	-2%	-2%	-5%
CCNc1sc(C(=O)c2cccs2)c(N)c1-c1nc2ccccc2s1	13µM*	?	?	-9%	2%
CCOc1cc(C)c(Cl)cc1S(=O)(=O)NCc1ccc2c(c1)OCO2	-5%	-5%	-1%	-1%	4%
CO/N=C(\C)CCN1CCCCc2nc(C)c(C)cc21	.	2%[11.4 µM]	-2%[11.5 µM]	-3%[11.5 µM]	.
Nc1nc2c(c(=O)[nH]1)CN(CCCN1CCOCC1)CN2	-2%[11.4 µM]	-4%[11.4 µM]	2%[11.5 µM]	1%[11.5 µM]	-6%[11.4 µM]
CN1CCN(c2ccnc(-c3ccoc3)n2)CC1	-11%	16µM*	-5%	-1%	-2%
O=C(Nc1cccc(F)c1)N1CCCC2(CCN(C(=O)c3ccco3)CC2)C1	5%	0.32µM*	-1%	-3%	-10%
Cc1cc2c(nc1C)CCCN2C[C@@H](O)CN1CCN(C)CC1	.	6%[11.4 µM]	-3%[11.5 µM]	-4%[11.5 µM]	.
CC(=O)Nc1ccc(N2CCN(C(=O)c3cccs3)CC2)cc1	-10%	6%	-13%	-1%	-5%
COc1ccc(N2Cc3cccc(C(=O)NC(C)CCc4ccco4)c3C2=O)cc1 (stereo unspecified)	59%	20µM*	-21%	-5%	-14%
Nc1cc(-c2cccc(F)c2)nn1S(=O)(=O)c1cccc2nsnc12	16µM*	-17%	-5%	-4%	2%
COC(=O)[C@@H]1[C@@H](O)[C@]2(O)c3ccccc3O[C@]2(c2ccccc2)[C@H]1c1ccccc1	.	-1%[11.4 µM]	0%[11.5 µM]	1%[11.5 µM]	.
O=S(=O)(Nc1ccc(N2CCOCC2)cc1)c1cccs1	16µM*	-1%	0%	-1%	11%
CCOC(=O)c1c(C)n(OCc2ccccc2)c2ccc3c(no[n+]3[O-])c12	135%	0%	-2%	-3%	1%
O=C(O)c1ccc(CO)o1	0%	-3%	-1%	-4%	3%
O=C(Nc1nc(-c2ccccn2)cs1)c1ccc(Cl)s1	118%	42%	-5%	-4%	-3%
SMILES	Tau filament bind	ALOX15 inhib	Casp7 inh	Caspase-1 inhib	Pol III holo inh
CC(C)=CCC/C(C)=C/CO/N=C1/C[C@@H](O)[C@@H](O)[C@@H]2[C@@H]3C(=O)N(Cc4ccccc4)C(=O)[C@H]3CC[C@H]12	.	-16%[11.4 µM]	2%[11.5 µM]	-1%[11.5 µM]	.
Cc1ccc(-c2cc(C(=O)NC3=NCCS3)c3cc(Br)ccc3n2)o1	13µM*	13µM*	-7%	-4%	-3%
CCOC(=O)Cc1csc(SCn2nnc3ccccc3c2=O)n1	-7%	-7%	0%	-1%	2%
Cc1c(CN(C)C)c2c(n1C)C(=O)c1ccc(Br)cc1-2	2.5µM*	3%	-1%	-1%	-13%
CCN1C(=O)/C(=C2\C=Cc3ccccc3N2CC)OC1=S	1µM*	-29%	-12%	-11%	0%
COc1ccccc1OCC(=O)Nc1ccc(O)cc1C(=O)O	-3%	6%	0%	1%	-6%
